Reference: PubChem BioAssay AID602144 (Vanderbilt Specialized Chemistry Center, 2011)
A number with no mark means an inactive call. Active and inactive are the calls of the source. Rule as the data show it: active = remaining activity below about 50%; inactive = the rest.

Target: Phospholipase D1 (Homo sapiens) (UniProt Q13393)
Assay: PLD1 inhibitors in cells, Calu-1 cells, single concentration (AID 602144);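 also: tested at 200 nM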
Conditions: cellular PLD1 activity, hits give low values

Chain of Phospholipase D1 (Homo sapiens) (Q13393 whole entry, looked up): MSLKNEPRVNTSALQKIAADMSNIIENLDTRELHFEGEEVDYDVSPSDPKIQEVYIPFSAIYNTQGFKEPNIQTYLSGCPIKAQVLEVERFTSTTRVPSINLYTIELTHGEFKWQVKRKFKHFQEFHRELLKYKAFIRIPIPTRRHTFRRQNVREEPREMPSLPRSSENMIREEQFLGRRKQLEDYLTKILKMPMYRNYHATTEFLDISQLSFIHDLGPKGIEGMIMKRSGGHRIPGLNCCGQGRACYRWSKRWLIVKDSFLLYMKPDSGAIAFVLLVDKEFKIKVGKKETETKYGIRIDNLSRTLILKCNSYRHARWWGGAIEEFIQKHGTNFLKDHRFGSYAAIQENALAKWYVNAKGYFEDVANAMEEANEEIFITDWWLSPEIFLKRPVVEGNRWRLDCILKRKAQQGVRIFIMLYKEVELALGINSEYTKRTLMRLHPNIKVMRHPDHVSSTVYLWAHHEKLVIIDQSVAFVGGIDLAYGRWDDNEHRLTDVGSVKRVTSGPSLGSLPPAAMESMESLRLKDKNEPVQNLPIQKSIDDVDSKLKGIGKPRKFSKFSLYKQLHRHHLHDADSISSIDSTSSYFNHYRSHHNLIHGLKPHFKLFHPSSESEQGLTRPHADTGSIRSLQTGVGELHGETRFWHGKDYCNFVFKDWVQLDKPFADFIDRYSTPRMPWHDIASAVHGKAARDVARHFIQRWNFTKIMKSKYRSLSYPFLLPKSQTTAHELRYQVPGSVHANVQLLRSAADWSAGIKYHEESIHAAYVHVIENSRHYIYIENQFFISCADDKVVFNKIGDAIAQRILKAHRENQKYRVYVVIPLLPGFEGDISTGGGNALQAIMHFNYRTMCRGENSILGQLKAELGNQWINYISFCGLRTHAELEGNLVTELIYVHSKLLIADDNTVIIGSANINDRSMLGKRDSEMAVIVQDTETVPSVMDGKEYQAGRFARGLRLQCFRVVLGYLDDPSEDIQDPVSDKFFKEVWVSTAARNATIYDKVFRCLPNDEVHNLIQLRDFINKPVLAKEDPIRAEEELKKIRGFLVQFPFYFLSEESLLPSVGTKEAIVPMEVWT
Chain of Phospholipase D1 (Homo sapiens) (Q13393 whole entry, looked up): as above

Row | SMILES | remaining activity
1 | Nc1ccc(C(=O)NCCN2CCC(n3c(=O)[nH]c4ccccc43)CC2)c(F)c1 | 68.5%
2 | O=C(NCCN1CCC(n2c(=O)[nH]c3ccccc32)CC1)C1CCc2ccccc2C1 (stereo not drawn) | 77.8%
3 | C[C@@H](CN1CCC(n2c(=O)[nH]c3ccccc32)CC1)NC(=O)c1cccnc1 | 41.1% (active)
4 | O=C(NCCN1CCC(n2c(=O)[nH]c3ccccc32)CC1)Nc1ccccc1C(F)(F)F | 131%
5 | CC1(C)[C@@H]2CC[C@@]1(CS(=O)(=O)NCCN1CCC(n3c(=O)[nH]c4ccccc43)CC1)C(=O)C2 | 103%
6 | C[C@H](CN1CCC2(CC1)CNc1ccccc12)NC(=O)c1cnc2ccccc2c1 | 55%
7 | NC1(CN2CCC(c3nc4ccccc4[nH]3)CC2)CCCC1 (tested in a mixture with another compound) | 81.2%
8 | O=C1c2ccccc2C(=O)N1CCN1CCC(n2c(=O)[nH]c3ccccc32)CC1 | 112%
9 | O=C(NCCN1CCC(n2c(=O)[nH]c3ccccc32)CC1)c1cc2ccccc2c2ccccc12 | 7.23% (active)
10 | O=C(NCCN1CCN(c2ccncc2)CC1)c1ccc(F)cc1 | 126%
11 | COc1cccc(N2CCN(CCNC(=O)c3ccc(F)cc3)CC2)c1 | 110%
12 | O=C(NCCN1CCC(n2c(=O)[nH]c3ccccc32)CC1)Nc1cccc(OC(F)(F)F)c1 | 131%
13 | CCS(=O)(=O)NCCN1CCC(n2c(=O)[nH]c3ccccc32)CC1 | 121%
14 | O=C(NCCN1CCN(c2ncccn2)CC1)c1ccc(F)cc1 | 76.5%
15 | O=C(NCCN1CCC(c2nc3ccccc3[nH]2)CC1)c1cnc2ccccc2c1 | 123%
16 | O=C(NCCN1CCC(n2c(=O)[nH]c3ccccc32)CC1)c1ncccn1 | 120%
17 | COc1cccc(C(=O)NCCN2CCC(n3c(=O)[nH]c4ccccc43)CC2)n1 | 39.7% (active)
18 | Cc1ccc(C(=O)N[C@@H](C)CN2CCC(n3c(=O)[nH]c4cc(Br)ccc43)CC2)cc1 | 13% (active)
19 | CN1CCC2(CCN(CCNC(=O)[C@H]3C[C@@H]3c3ccccc3)CC2)C1=O | 107%
20 | O=C(NCCN1CCC(n2c(=O)[nH]c3ccccc32)CC1)Nc1ccccc1F | 102%
21 | O=C(NCCN1CCN(c2ncccn2)CC1)c1ccc(Cl)cc1 | 80.9%
22 | C[C@@H](CN1CCC2(CCc3ccccc32)CC1)NC(=O)c1cnc2ccccc2c1 | 129%
23 | Cc1ccc(C(=O)N[C@@H](C)CN2CCC(n3c(=O)[nH]c4ccc(F)cc43)CC2)cc1 | 27.4% (active)
24 | C[C@@H](CN1CCC(n2c(=O)[nH]c3ccc(F)cc32)CC1)NC(=O)c1ccc(F)cc1 | 16% (active)
25 | CC(C)C(=O)N[C@@H](C)CN1CCC(n2c(=O)[nH]c3ccccc32)CC1 | 104%
26 | O=C(CCc1ccc(F)cc1)NCCN1CCC(n2c(=O)[nH]c3ccccc32)CC1 | 75.2%
27 | C[C@@H](CN1CCC(c2nc3ccccc3[nH]2)CC1)NC(=O)C1CC1c1ccccc1 (stereo partly drawn) | 87.4%
28 | O=C(NCCN1CCC(C(=O)NCCc2ccccn2)CC1)c1ccc2ccccc2c1 | 101%
